A selection: hits, their analogues and other compounds. The true share with any hit is near 2.6%.
Granule exo inh – blocks lytic granule exocytosis. AID 651702. inhibition, % at 10 µM. TALL-104 LAMP-1 surface exposure, flow cytometry; cells stimulated with thapsigargin and PMA. 0.66% of 360,000 active;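 active = inhibition above about 55%, limit read from the data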
NOD2 RIPK2 PPI – inhibitors of human NOD2-RIPK2 interaction | O43353 | CHO BLA complementation NOD2-RIPK2, CCF4 ratio | inhibition, % at 4.98 µM | 0.38% of 360,000 active; in the data active = inhibition above about 21%;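 note: 0% = vehicle only and 100% = reference blocker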
TLR9-MyD88 block – blocks human TLR9 binding to MyD88; 0.21% of 340,000 active; inhibition, % at 4.98 µM; CHO BLA complementation TLR9-MyD88, CCF4 FRET ratio; AID 504734;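 active = inhibition above the mean over all tested compounds plus 3 SD, cut at about 21% in these data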;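 note: 0% = DMSO only wells and 100% = clavulanate BLA inhibitor control wells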
TLR4 MyD88 comp – TLR4-MyD88 interaction inhibition in cells | 0.18% of 200,000 active | inhibition, % at 8.4 µM | HeLa CL3-4 TLR4/MyD88 BLA complementation, FRET ratio | O00206+Q99836 | AID 861; in the data active = inhibition above about 25%;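 note: 0% = vehicle and 100% = reference inhibitor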
ABHD5-PLIN5 inh – ABHD5-PLIN5 protein interaction inhibition; Q00G26+Q8WTS1; Split G. princeps luciferase complementation, luminescence, 4 h; inhibition, % at 4 µM; 0.78% of 360,000 active;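 active = inhibition above the mean inhibition across every tested compound plus 3 SD, cut at about 22% in these data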;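 note: 0% = DMSO only wells and the 100% control is not disclosed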
PRMT1 inh – PRMT1 (human) inhibition, primary screen | Q99873 | recombinant PRMT1, activity-based probe fluorescence polarization | inhibition, % at 2.79 µM | 1.3% of 370,000 active | AID 652257;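 active = inhibition above about 21% made by adding two undisclosed values, limit read from the data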
Target sequence (Q99873 whole entry, looked up): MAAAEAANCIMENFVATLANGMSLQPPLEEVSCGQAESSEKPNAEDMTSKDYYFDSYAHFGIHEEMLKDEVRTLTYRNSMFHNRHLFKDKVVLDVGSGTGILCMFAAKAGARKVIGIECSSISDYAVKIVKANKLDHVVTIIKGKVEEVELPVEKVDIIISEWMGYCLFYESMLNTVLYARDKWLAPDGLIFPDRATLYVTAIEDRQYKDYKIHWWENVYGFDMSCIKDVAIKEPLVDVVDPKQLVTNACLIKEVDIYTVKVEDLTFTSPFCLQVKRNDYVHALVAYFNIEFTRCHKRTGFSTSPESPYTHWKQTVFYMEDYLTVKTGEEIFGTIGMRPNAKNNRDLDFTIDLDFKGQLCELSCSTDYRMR
PRMT1 confirm – confirmation of human PRMT1 inhibitors; 42% of 3,300 active; AID 687036; shares compounds with PRMT1 inh; inhibition, % at 2.79 µM; recombinant His-PRMT1, activity-based probe fluorescence polarization;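 active = mean inhibition across replicates above the hit cutoff derived for the earlier primary screen, cut at about 22% in these data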
An asterisk follows results filed as active; . = no result given.

SMILES | Granule exo inh | NOD2 RIPK2 PPI | TLR9-MyD88 block | TLR4 MyD88 comp | ABHD5-PLIN5 inh | PRMT1 inh | PRMT1 confirm
CC(=O)CN1C(=O)NC(c2ccccc2)(c2ccccc2)C1=O | 12.5 | 5.7 | -0.7 | . | 3.0 | -8.8 | .
COCCN(CC(=O)Nc1cccc(S(=O)(=O)N2CCCC2)c1)Cc1nc2ccccc2c(=O)[nH]1 | -7.8 | 2.9 | 6.0 | . | -2.0 | 6.9 | .
Cc1ccc(NC(=O)C(OC(=O)c2cnc(C)cn2)c2ccccc2)c([N+](=O)[O-])c1 (stereo not given) | -10.0 | 0.0 | -7.1 | . | 1.6 | 2.4 | .
CC1(C(=O)NS(=O)(=O)c2ccc(F)cc2F)CCN1C(=O)CCc1ccc(Cl)cc1Cl (stereo not given) | -0.9 | -10.3 | . | . | 0.1 | 0.8 | .
Cc1ccc(C)c(N2CCN(C(=O)c3ccc4nc(-c5ccco5)c(-c5ccco5)nc4c3)CC2)c1 | -4.4 | -7.0 | 5.1 | -6.9 | 18.8 | 44.0* | 19.4
CCn1c(SCC(=O)Nc2ccc3c(c2)c2ccccc2n3CC)nnc1-c1ccco1 | 2.4 | -3.2 | 2.7 | 11.7 | 46.0* | 43.2* | 25.8*
S=C(NCc1ccco1)Nc1cc(-c2ccccc2)[nH]n1 | 29.5 | 3.9 | -1.0 | 1.0 | 2.1 | 31.9* | 28.9*
COc1ccc(CC(=O)Nc2cccc(-c3ccc4nncn4n3)c2)cc1OC | -0.9 | -8.6 | 2.6 | -1.6 | 0.5 | -1.0 | .
CCCCCCCCCc1conc1C(=O)CP(=O)(OC)OC | 1.5 | -8.0 | . | . | 1.2 | 2.5 | .
CC(CCC(=O)NN)C1CCC2C3CCC4CC(O)CCC4(C)C3CCC12C (stereo not given) | 7.3 | -5.6 | 3.1 | . | -1.7 | 0.4 | .
O=C1OCCN1C(=O)[C@H]1[C@H](c2ccc(Cl)cc2)C(c2cccc(Cl)c2)=NN1c1ccccc1 | 0.1 | 14.8 | 13.0 | 2.0 | -4.2 | . | .
C=CC[C@]12C=C(OC)C(=O)C(OC)=C1O[C@@H](c1ccc3c(c1)OCO3)[C@H]2C | 2.6 | -10.8 | 9.7 | . | 0.5 | -2.5 | .
COc1cc2cc(CN(Cc3ccc4c(c3)OCO4)C(=O)c3ccco3)c(=O)[nH]c2cc1OC | -1.8 | 4.6 | -22.1 | 8.3 | 9.5 | 44.9* | 3.6
Cc1c(Cc2ccccc2)sc(NC(=O)Cc2ccccc2)c1C(N)=O | -0.8 | 6.1 | -1.3 | -3.3 | -22.0 | 28.7* | 3.1
CCN(CCOC(=O)Nc1ccc(Cl)cc1)C(=O)Nc1ccc(Cl)cc1 | . | . | . | . | . | 1.8 | .
CN1C(=O)c2cc(NC(=O)Nc3ccc(F)c(F)c3)ccc2OC[C@H]2O[C@@H](CC(=O)O)CC[C@H]21 | . | . | . | . | . | -0.2 | .
CCn1c(C)nc2cc(C(=O)N/N=C/c3ccc(O)c(O)c3O)ccc21 | -1.8 | -2.1 | -0.5 | -9.0 | -4.0 | 42.8* | 43.0*
O=C(Nc1nc(-c2ccc(S(=O)(=O)N3CCOCC3)cc2)cs1)c1ccccc1 | -1.1 | -3.0 | -3.5 | -17.5 | 2.8 | 12.9 | .
O=C(CN1CC[n+]2c(-c3cccs3)csc21)c1ccc(Br)cc1 | -1.4 | 12.8 | 19.8 | -8.3 | -26.1 | 25.1* | 42.2*
CCN(C(=O)COC(=O)c1ccc(Sc2ncn[nH]2)c([N+](=O)[O-])c1)c1ccccc1 | . | . | . | . | . | 0.6 | .
Cc1sc(NC(=O)CSc2nnc(C)c(=O)[nH]2)c(C#N)c1C | -3.1 | -14.1 | 2.1 | -2.0 | -3.2 | 26.6* | 23.7*
COc1cc(/C=N/N2C(=O)CSC2=S)cc(Br)c1O | 18.5 | -4.3 | -14.4 | -8.2 | -2.9 | 15.0 | .
O=C(Nc1ccc(C(=O)O)cc1)/C(=C\c1ccco1)NC(=O)c1ccc(Br)cc1 | -7.5 | -12.2 | -0.7 | . | 4.7 | 34.5* | 3.1
CC(C)(C)n1nnnc1CN1C2CCC1CC(NC(=O)Nc1ccccc1)C2 (stereo not given) | -1.8 | 4.2 | -9.7 | -8.6 | 1.7 | -2.8 | .
O=C1C=C(O)c2cccc3cccc1c23 | -11.8 | -8.5 | 14.7 | . | -5.5 | 47.7* | 9.0
Clc1ccc(-n2nnc(-c3nccs3)n2)cc1Cl | 48.6 | 10.6 | -11.8 | 0.5 | -5.1 | 37.9* | 24.2*
CC(=O)N(c1cccc(C)c1)C1SC(=O)N(c2ccccc2)C1=O (stereo not given) | 1.1 | 0.6 | -2.7 | 1.6 | 4.3 | 32.1* | 22.6*
CCc1ccc(/C=C2/SC(N3CCOCC3)=NC2=O)cc1 | -0.5 | 5.7 | -5.0 | . | -2.1 | 2.6 | .

Assay outcomes deposited in PubChem BioAssay by several laboratories.
